PubChem BioAssay (EPA / NIEHS)
Where “and” joins values, the source holds several entries; their conditions need not be identical. Identical values can stand only once. Inconclusive results are not listed. A structure can be active in one record and inactive in another. Calls of active or inactive are those of the source. How the source made its calls, unless noted: active means hit-call score of the fitted dose curve at least 0.9, where 1 is the maximum; inconclusive means response in the unintended direction; inactive means score below 0.9.

What was measured:
[1] = ATG_TGFb_CIS: Attagene CIS-FACTORIAL HepG2 Assay for human Transforming Growth Factor (TGF) (AID 2282967; active means hit-call score of the fitted dose curve at least 0.9, where 1 is the maximum; inactive means score below 0.9); settings: HepG2 Attagene CIS TGFb reporter, mRNA transcription; actives raise or lower the signal
In short: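 Endogenous TGFB1-linked transcription factor activity read as reporter mRNA via RT-PCR and capillary electrophoresis, 24 h after dosing transiently transfected HepG2 cells. Gain or loss of signal fitted relative to DMSO.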

[2] = ATG_VDRE_CIS: Attagene CIS-FACTORIAL HepG2 Assay for human Vitamin D Receptor Element (VDRE) (AID 2282968; active means hit-call score of the fitted dose curve at least 0.9, where 1 is the maximum; inactive means score below 0.9); settings: HepG2 VDRE cis-reporter transcription, actives raise or lower the signal
In short: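 In transiently transfected HepG2 liver cells, gain or loss of reporter mRNA after 24 h exposure is scored relative to DMSO, using fluorescence detection by capillary electrophoresis of RT-PCR products.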

[3] = molecular target: X-box-binding protein 1 (Homo sapiens) (UniProt P17861); assay: ATG_Xbp1_CIS: Attagene CIS-FACTORIAL HepG2 Assay for human X-box Binding Protein 1 (XBP1) (AID 2282972; active means hit-call score of the fitted dose curve at least 0.9, where 1 is the maximum; inactive means score below 0.9); settings: HepG2 XBP1 cis-element reporter, Attagene multiplex; actives raise or lower the signal
In short: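 HepG2 cells transiently transfected with cis-regulated multiple reporter transcription units; endogenous transcription factor activity measured 24 hours after chemical dosing. Reporter mRNA quantified by RT-PCR, 6-FAM primer extension, HpaI digestion and capillary electrophoresis; bidirectional fitting versus DMSO.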

[4] = ATG_GAL4_TRANS: Attagene TRANS-FACTORIAL HepG2 Assay for GAL4 (Internal Marker) (AID 2282976); settings: HepG2 Attagene TRANS GAL4 internal marker reporter
In short: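 In transfected human HepG2 liver cells dosed 24 h, GAL4 reporter mRNA serves as a baseline marker. Detection by RT-PCR with fluorescent capillary electrophoresis, activity fitted upward relative to DMSO.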

[5] = molecular target: Hepatocyte nuclear factor 4-alpha (Homo sapiens) (UniProt P41235); assay: ATG_HNF4a_TRANS: Attagene TRANS-FACTORIAL HepG2 Assay for human Hepatocyte Nuclear Factor 4 alpha (HNF4a) (AID 2282982); settings: HepG2 HNF4a transactivation reporter, mRNA readout
In short: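 Transfected HepG2 reporter cells are dosed for 24 h; reporter RNA is reverse-transcribed, amplified, fluorescently labelled and HpaI-digested before CE sizing. Positive-direction fit against DMSO.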

[6] = ATG_M_06_TRANS: Attagene TRANS-FACTORIAL HepG2 Assay for M06 Transcription Factor (Internal Marker) (AID 2282983); settings: HepG2 Attagene TRANS M06 internal marker reporter;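 on AC50: potency for rise in reporter mRNA above DMSO baseline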
In short: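 Cells: HepG2, transient multi-reporter transfection. Exposure: 24 h. Detection: RT-PCR, 6-FAM labelling, HpaI digestion (2 h, 37 °C), capillary electrophoresis. Baseline: DMSO.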

[7] = ATG_M_32_TRANS: Attagene TRANS-FACTORIAL HepG2 Assay for M32 Transcription Factor (Internal Marker) (AID 2282984); settings: HepG2 Attagene TRANS M32 internal marker reporter;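 further: transcript level of a background control reporter unit measured by RT-PCR and capillary electrophoresis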
In short: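 Using transiently transfected HepG2 cells exposed to test chemicals for 24 h, reporter transcripts are converted to labelled cDNA fragments and quantified by capillary electrophoresis. DMSO defines the activity baseline.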

[8] = molecular target: Nuclear receptor subfamily 4 group A member 2 (Homo sapiens) (UniProt P43354); assay: ATG_NURR1_TRANS: Attagene TRANS-FACTORIAL HepG2 Assay for human Nuclear Receptor Related Protein 1 (NURR1) (AID 2282985); settings: HepG2 Attagene TRANS reporter, mRNA readout
In short: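 Cells: HepG2, transiently transfected. Exposure: 24 h. Detection: fluorescence of labelled RT-PCR products separated by capillary electrophoresis; upward fit versus DMSO.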

[9] = molecular target: Nuclear respiratory factor 1 (Homo sapiens) (UniProt Q16656); assay: ATG_NRF1_CIS: Attagene CIS-FACTORIAL HepG2 Assay for human Nuclear Respiratory Factor 1 (NRF1) Orphan Gene (AID 2282987; active means hit-call score of the fitted dose curve at least 0.9, where 1 is the maximum; inactive means score below 0.9); settings: HepG2 NRF1 cis-element reporter, Attagene multiplex; actives raise or lower the signal
In short: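 Endogenous NRF1-driven reporter transcription in transfected HepG2 cells after 24 h treatment. Readout: RT-PCR products, 6-FAM labelled and resolved by capillary electrophoresis; changes fitted both directions relative to DMSO.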

[10] = molecular target: Nuclear receptor subfamily 1 group I member 3 (Homo sapiens) (UniProt Q14994); assay: ATG_CAR_TRANS: Attagene TRANS-FACTORIAL HepG2 Assay for human Constitutive Androstane Receptor (CAR) (AID 2282969); settings: HepG2 Attagene TRANS-FACTORIAL CAR reporter;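 further: activators raise reporter mRNA above DMSO so AC50 marks induction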
In short: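 Readout is reporter mRNA induction, quantified by fluorescent primer extension and capillary electrophoresis after RT-PCR. Cells were HepG2 transiently carrying chimeric NR-Gal4 constructs with GAL4-UAS reporters, treated for 24 h; activity scored upward from DMSO.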

[11] = molecular target: Androgen receptor (Homo sapiens) (UniProt P10275); assay: ATG_AR_TRANS: Attagene TRANS-FACTORIAL HepG2 Assay for human Androgen Receptor (AR) (AID 2282973); settings: HepG2 Attagene TRANS-FACTORIAL AR reporter transcription
In short: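 Transcriptional activity of an exogenous AR–Gal4 fusion read as GAL4-UAS reporter transcript levels in transfected human HepG2 cells after 24 h dosing. Detection via RT-PCR, 6-FAM labelling, HpaI digest and capillary electrophoresis; increase over DMSO baseline.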

[12] = ATG_M_19_TRANS: Attagene TRANS-FACTORIAL HepG2 Assay for M19 Transcription Factor (Internal Marker) (AID 2282974); settings: HepG2 Attagene TRANS-FACTORIAL M19 internal marker reporter
In short: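 Background-control readout: after 24 h chemical exposure of transfected HepG2 carrying GAL4-driven reporter units, RNA was reverse-transcribed, amplified, fluorescently labeled and sized by capillary electrophoresis; gain-of-signal fit against DMSO.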

[13] = molecular target: Glucocorticoid receptor (Homo sapiens) (UniProt P04150); assay: ATG_GR_TRANS: Attagene TRANS-FACTORIAL HepG2 Assay for human Glucocorticoid Receptor (GR) (AID 2282978); settings: HepG2 Attagene TRANS GR reporter, mRNA transcription;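 further: activators score as hits since higher reporter transcript over DMSO is fitted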
In short: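 Readout is reporter transcript from a chimeric GR-Gal4 acting on GAL4-UAS in transfected human HepG2 liver cells after 24 h exposure, quantified by RT-PCR and capillary electrophoresis. Activation fitted upward against DMSO.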

[14] = molecular target: Oxysterols receptor LXR-alpha (Homo sapiens) (UniProt Q13133); assay: ATG_LXRa_TRANS: Attagene TRANS-FACTORIAL HepG2 Assay for human Liver X Receptor alpha (LXRa) (AID 2282980); settings: HepG2 Attagene TRANS reporter, LXRa transactivation
In short: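 Chemical-induced reporter mRNA measured by RT-PCR with fluorescent labelling and capillary electrophoresis after 24 h dosing of transiently transfected HepG2 cells expressing exogenous NR-Gal4 chimeras; increases scored against DMSO baseline.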

[15] = molecular target: Oxysterols receptor LXR-beta (Homo sapiens) (UniProt P55055); assay: ATG_LXRb_TRANS: Attagene TRANS-FACTORIAL HepG2 Assay for human Liver X Receptor beta (LXRb) (AID 2282981); settings: HepG2 Attagene TRANS GAL4-LXRb reporter, mRNA
In short: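 Cells: HepG2, transiently transfected with GAL4-UAS reporter units plus LXRb-Gal4 fusion. Treatment: 24 h. Detection: reporter mRNA by RT-PCR, 6-FAM labelling, HpaI digestion, capillary electrophoresis.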

[16] = molecular target: Transcriptional activator Myb (Homo sapiens) (UniProt P10242); assay: ATG_Myb_CIS: Attagene CIS-FACTORIAL HepG2 Assay for human Myeloblastosis (Myb) Proto-Oncogene Transcription Factor (AID 2282986; active means hit-call score of the fitted dose curve at least 0.9, where 1 is the maximum; inactive means score below 0.9); settings: HepG2 Attagene CIS-FACTORIAL Myb reporter transcription; actives raise or lower the signal
In short: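 Reporter mRNA is quantified by RT-PCR and capillary electrophoresis 24 h after dosing HepG2 cells transfected with cis-regulated reporter units, which track endogenous transcription factor activity. Gain and loss of signal are fitted versus DMSO baseline.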

[17] = molecular target: Estrogen receptor (Homo sapiens) (UniProt P03372); assay: ATG_ERa_TRANS: Attagene TRANS-FACTORIAL HepG2 Assay for human Estrogen Receptor alpha (ERa) (AID 2282970); settings: HepG2 Attagene TRANS ERa GAL4 reporter, mRNA
In short: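 Cells: HepG2, transiently transfected. Construct: GAL4-UAS reporter units regulated by exogenous NR-Gal4 chimeras. Time: 24 h. Detection: reporter mRNA by RT-PCR, capillary electrophoresis, fluorescence. Baseline: DMSO, upward fitting.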

[18] = molecular target: Bile acid receptor (Homo sapiens) (UniProt Q96RI1); assay: ATG_FXR_TRANS: Attagene TRANS-FACTORIAL HepG2 Assay for Farnesoid X Receptor (FXR) (AID 2282979); settings: HepG2 Attagene TRANS FXR-GAL4 reporter transcription;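 further: hits raise reporter mRNA above DMSO so AC50 marks FXR activation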
In short: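 Reporter transcripts from transfected HepG2 cells were measured 24 h after dosing, using RT-PCR with capillary electrophoresis of 6-FAM-labelled fragments. The read-out reflects activity of exogenous FXR-Gal4 chimera on GAL4-UAS units, with induction relative to DMSO.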

[19] = molecular target: Steroid hormone receptor ERR1 (Homo sapiens) (UniProt P11474); assay: ATG_ERRa_TRANS: Attagene TRANS-FACTORIAL HepG2 Assay for human Estrogen-Related Receptor alpha (ERRa) (AID 2282971); settings: HepG2 Attagene TRANS reporter, ERRa transactivation
In short: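 Reporter transcripts from ERRa-Gal4 chimera activity measured in transiently transfected human HepG2 cells 24 hours after dosing, using RT-PCR with 6-FAM primer extension, HpaI digestion and capillary electrophoresis; DMSO is baseline.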

Measured: AC50

X-box-binding protein 1 (Homo sapiens), sequence (P17861 whole entry, looked up): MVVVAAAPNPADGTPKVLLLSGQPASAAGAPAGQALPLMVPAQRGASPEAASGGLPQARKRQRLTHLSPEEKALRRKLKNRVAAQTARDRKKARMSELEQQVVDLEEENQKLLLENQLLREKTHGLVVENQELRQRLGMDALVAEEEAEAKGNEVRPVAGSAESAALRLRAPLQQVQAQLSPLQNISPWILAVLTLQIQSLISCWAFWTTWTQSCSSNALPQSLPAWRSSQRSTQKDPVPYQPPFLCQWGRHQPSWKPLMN
Oxysterols receptor LXR-alpha (Homo sapiens), sequence (Q13133 whole entry, looked up, the tested form may be a part): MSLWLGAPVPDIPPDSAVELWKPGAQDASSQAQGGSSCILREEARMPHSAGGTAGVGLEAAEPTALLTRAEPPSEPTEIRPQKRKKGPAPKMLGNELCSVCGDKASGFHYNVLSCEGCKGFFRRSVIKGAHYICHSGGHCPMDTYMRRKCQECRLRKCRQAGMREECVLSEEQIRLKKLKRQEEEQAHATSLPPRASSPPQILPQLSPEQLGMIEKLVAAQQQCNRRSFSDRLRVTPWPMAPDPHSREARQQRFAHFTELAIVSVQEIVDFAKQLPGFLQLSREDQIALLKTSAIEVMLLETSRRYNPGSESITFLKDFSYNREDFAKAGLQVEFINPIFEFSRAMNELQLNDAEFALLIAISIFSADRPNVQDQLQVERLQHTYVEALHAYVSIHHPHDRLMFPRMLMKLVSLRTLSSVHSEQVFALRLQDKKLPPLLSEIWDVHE
Oxysterols receptor LXR-beta (Homo sapiens), sequence (P55055 whole entry, looked up, the tested form may be a part): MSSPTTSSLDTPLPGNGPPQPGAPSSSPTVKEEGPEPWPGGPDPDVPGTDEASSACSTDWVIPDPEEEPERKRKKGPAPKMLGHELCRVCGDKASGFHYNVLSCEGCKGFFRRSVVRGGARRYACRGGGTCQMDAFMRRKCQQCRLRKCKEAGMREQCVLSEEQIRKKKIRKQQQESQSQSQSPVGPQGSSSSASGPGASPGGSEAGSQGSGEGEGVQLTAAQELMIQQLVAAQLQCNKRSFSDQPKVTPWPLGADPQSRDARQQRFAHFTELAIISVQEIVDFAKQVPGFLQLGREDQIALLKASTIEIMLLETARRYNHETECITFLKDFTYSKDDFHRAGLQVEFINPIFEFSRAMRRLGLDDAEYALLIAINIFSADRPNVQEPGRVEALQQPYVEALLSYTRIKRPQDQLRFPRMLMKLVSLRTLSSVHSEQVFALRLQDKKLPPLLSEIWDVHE
Nuclear respiratory factor 1 (Homo sapiens), sequence (Q16656 whole entry, looked up): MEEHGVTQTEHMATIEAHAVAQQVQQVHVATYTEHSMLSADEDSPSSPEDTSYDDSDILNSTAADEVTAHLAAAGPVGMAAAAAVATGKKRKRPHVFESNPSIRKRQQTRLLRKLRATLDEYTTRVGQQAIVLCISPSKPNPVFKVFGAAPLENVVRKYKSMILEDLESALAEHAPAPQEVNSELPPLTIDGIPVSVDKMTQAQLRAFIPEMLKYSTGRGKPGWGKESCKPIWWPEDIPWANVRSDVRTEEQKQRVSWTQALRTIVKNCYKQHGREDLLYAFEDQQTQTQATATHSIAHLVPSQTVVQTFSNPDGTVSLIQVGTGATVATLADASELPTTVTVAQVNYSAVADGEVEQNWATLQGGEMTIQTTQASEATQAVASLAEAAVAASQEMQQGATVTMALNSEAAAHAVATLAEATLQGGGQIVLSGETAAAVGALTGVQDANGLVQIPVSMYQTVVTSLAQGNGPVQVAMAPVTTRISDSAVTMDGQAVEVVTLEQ
Androgen receptor (Homo sapiens), sequence (P10275 whole entry, looked up, the tested form may be a part): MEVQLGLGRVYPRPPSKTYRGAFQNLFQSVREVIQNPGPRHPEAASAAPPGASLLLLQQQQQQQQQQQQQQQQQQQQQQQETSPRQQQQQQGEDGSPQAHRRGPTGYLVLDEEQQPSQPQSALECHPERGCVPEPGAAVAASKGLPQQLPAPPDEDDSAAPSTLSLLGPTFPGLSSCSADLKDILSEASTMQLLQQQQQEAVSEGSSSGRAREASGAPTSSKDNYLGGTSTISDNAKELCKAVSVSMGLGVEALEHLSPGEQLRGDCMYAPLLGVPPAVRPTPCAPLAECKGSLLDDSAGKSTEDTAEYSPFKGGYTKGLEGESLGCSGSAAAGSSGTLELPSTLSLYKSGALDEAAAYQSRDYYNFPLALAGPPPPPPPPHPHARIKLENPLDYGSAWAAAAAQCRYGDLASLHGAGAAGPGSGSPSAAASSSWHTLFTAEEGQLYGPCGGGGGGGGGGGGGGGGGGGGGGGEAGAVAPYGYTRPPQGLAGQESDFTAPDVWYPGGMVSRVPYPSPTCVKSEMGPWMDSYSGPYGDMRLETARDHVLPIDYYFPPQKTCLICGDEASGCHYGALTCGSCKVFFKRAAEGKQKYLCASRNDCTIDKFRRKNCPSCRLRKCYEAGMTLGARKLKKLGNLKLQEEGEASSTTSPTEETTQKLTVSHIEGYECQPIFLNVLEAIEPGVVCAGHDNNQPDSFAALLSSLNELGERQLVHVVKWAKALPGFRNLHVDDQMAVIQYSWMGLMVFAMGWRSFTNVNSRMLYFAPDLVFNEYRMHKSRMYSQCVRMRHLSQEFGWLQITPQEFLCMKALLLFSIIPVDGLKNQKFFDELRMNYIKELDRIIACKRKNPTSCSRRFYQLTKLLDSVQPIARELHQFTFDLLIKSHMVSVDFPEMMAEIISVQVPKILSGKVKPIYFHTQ
Steroid hormone receptor ERR1 (Homo sapiens), sequence (P11474 whole entry, looked up, the tested form may be a part): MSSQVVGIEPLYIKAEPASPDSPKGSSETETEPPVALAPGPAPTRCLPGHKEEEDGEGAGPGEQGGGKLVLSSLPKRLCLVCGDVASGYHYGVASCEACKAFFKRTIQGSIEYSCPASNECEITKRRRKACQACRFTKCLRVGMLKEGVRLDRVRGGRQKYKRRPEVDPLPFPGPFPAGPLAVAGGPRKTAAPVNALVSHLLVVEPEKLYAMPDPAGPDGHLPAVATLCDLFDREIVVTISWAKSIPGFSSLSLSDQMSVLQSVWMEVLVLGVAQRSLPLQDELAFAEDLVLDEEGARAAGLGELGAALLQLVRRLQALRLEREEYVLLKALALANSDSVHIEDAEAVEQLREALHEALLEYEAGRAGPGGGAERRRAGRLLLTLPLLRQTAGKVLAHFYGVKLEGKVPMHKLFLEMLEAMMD
Glucocorticoid receptor (Homo sapiens), sequence (P04150 whole entry, looked up, the tested form may be a part): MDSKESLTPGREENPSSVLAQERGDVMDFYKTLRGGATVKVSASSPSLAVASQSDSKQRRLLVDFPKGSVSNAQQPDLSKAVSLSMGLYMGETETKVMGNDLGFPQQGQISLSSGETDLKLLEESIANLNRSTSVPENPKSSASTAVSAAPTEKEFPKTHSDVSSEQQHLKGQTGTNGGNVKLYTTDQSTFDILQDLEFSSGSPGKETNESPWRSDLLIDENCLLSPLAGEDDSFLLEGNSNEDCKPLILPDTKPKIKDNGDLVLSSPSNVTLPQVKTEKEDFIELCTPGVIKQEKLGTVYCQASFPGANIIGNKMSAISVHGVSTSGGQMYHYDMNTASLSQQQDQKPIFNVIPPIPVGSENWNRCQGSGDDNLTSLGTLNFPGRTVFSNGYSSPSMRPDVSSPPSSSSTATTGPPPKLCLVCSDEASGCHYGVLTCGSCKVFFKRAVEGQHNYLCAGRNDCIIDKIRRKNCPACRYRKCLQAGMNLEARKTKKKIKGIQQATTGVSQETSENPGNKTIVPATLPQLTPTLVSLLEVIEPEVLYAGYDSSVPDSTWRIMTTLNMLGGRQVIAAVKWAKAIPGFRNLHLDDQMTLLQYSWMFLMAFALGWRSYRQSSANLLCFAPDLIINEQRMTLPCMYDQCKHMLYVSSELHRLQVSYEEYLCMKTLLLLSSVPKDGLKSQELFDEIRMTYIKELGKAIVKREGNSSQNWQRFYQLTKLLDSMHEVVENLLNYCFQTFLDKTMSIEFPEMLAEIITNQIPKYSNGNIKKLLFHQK
Nuclear receptor subfamily 1 group I member 3 (Homo sapiens), sequence (Q14994 whole entry, looked up, the tested form may be a part): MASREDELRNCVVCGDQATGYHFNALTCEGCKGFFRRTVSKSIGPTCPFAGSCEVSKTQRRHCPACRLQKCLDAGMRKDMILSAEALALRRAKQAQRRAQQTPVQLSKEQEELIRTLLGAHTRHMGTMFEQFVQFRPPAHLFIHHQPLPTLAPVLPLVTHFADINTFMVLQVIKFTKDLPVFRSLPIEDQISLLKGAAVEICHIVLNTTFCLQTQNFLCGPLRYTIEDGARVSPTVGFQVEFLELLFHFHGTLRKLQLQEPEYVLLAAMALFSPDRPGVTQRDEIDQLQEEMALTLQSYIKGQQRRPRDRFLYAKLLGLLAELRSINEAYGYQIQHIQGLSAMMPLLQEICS
Bile acid receptor (Homo sapiens), sequence (Q96RI1 whole entry, looked up, the tested form may be a part): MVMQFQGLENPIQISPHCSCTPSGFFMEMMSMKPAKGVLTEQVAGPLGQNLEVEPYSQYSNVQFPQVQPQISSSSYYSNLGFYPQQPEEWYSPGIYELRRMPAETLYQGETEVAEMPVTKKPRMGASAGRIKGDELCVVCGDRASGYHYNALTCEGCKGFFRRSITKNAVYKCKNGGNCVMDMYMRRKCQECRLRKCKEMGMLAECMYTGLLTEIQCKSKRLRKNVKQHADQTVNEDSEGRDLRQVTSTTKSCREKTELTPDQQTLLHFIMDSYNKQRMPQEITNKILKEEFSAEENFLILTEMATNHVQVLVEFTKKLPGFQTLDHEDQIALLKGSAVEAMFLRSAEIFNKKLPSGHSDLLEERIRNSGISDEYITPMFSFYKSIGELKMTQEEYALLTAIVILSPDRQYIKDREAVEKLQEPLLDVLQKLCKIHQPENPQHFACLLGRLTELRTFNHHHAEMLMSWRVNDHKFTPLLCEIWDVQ

CCOC(=O)/C=C(C)/C=C/C[C@@H](C)CCCC(C)C
inactive: [2] | [3] | [4] | [5] | [6] | [7]
active: [1] 47.4 µM | [8] 125 µM | [9] 65.2 µM

CC12CC1(C)C(=O)N(c1cc(Cl)cc(Cl)c1)C2=O (stereo unspecified)
inactive: [1] | [10] | [3] | [11] | [12] | [4] | [13] | [14] | [15] | [5] | [6] | [7] | [8] | [16] | [9]

Cc1ccc2ccccc2c1C
inactive: [1] | [10] | [17] | [3] | [11] | [12] | [15] | [7] | [16]

ClC1=C(Cl)[C@]2(Cl)[C@H]3[C@H]([C@H]4C=C[C@H]3C4)[C@@]1(Cl)C2(Cl)Cl
active: [17] 8.38 µM
inactive: [1] | [10] | [3] | [12] | [13] | [6] | [7] | [8] | [16] | [9]

Clc1ccc(COC(Cn2ccnc2)c2ccc(Cl)cc2Cl)cc1 (stereo unspecified)
inactive: [1] | [10] | [17] | [3] | [11] | [13] | [18] | [6] | [7] | [8] | [9]

CCCCOCCOC(C)=O
inactive: [1] | [2] | [19] | [3] | [12] | [4] | [14] | [6] | [7] | [16] | [9]

CCOC(=O)Nc1cccc(OC(=O)Nc2ccccc2)c1
inactive: [1] | [10] | [3] | [12] | [4] | [14] | [15] | [5] | [16] | [9]

C=CC(=O)OCCCCCC(C)C
inactive: [1] | [2] | [3] | [11] | [12] | [4] | [18] | [5] | [8] | [16] | [9]

C[C@@H](Oc1ccc(Cl)cc1Cl)C(=O)O
inactive: [1] | [2] | [3] | [12] | [4] | [13] | [5] | [6] | [8] | [9]

C=CC(=O)N(C)C
inactive: [1] | [2] | [3] | [12] | [4] | [14] | [15] | [6] | [7] | [16] | [9]

CC(=O)[O][Hg][c]1ccccc1
active: [2] 3.71 µM | [3] 3.71 µM
inactive: [1] | [19] | [13] | [18] | [14] | [15] | [6] | [16] | [9]

CCc1ccccc1C
inactive: [1] | [2] | [3] | [11] | [12] | [4] | [13] | [18] | [14] | [15] | [5] | [6] | [7] | [9]

COc1cccc(C=O)c1
active: [1] 0.175 µM
inactive: [10] | [19] | [3] | [12] | [4] | [5] | [6] | [7] | [16] | [9]

COP(=S)(OC)Oc1cc(Cl)c(Cl)cc1Cl
inactive: [10] | [3] | [11] | [13] | [14] | [15] | [5] | [6] | [8] | [9]
active: [1] 79.6 µM | [17] 36.3 µM

O=C(O)C(F)(F)C(F)(F)C(F)(F)C(F)(F)C(F)(F)C(F)(F)C(F)(F)C(F)(F)C(F)(F)C(F)(F)F
active: [1] 105 µM and 13.4 µM | [3] 26.7 µM | [14] 57.2 µM | [6] 129 µM | [9] 162 µM and 31.1 µM
inactive: [10] | [19] | [3] | [12] | [18] | [14] | [15] | [5] | [7] | [8]

CC(=O)C(Cl)C(=O)N(C)C (stereo unspecified)
inactive: [1] | [10] | [17] | [3] | [12] | [13] | [14] | [15] | [5] | [6] | [7] | [8] | [9]

Oc1ccc(-c2ccccc2)cc1
active: [2] 83.2 µM | [3] 69.4 µM
inactive: [1] | [13] | [18] | [6] | [7] | [16] | [9]

COP(=O)(OC)OC
inactive: [1] | [10] | [17] | [19] | [3] | [11] | [14] | [15] | [5] | [6] | [7] | [16] | [9]
